Reference: PubChem BioAssay (EPA / NIEHS)
A structure can be active in one record and inactive in another. The source made the active and inactive calls. How the source made its calls: active means hit-call score of the fitted dose curve at least 0.9, where 1 is the maximum; inactive means score below 0.9.

Tests used:
[1] = read-out: Tissue Factor, F3 (gene 2152); assay: BSK_CASM3C_TissueFactor: BioMAP Diversity Plus: CASM3C Assay for Tissue Factor Biomarker Activity (AID 2283052); settings: primary human coronary artery smooth muscle cells; actives raise or lower the signal;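 further: cell surface tissue factor protein level read by ELISA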
[2] = read-out: Interferon-gamma inducible Protein 10 (IP10), CXCL10 (gene 3627); assay: BSK_hDFCGF_IP10: BioMAP Diversity Plus: hDFCGF Assay for Interferon-gamma inducible Protein 10 (IP10) Biomarker Activity (AID 2283053); settings: primary human foreskin fibroblasts; actives raise or lower the signal
In short: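 IP-10 levels, quantified by ELISA, are taken from human foreskin fibroblast cultures 24 h after chemical treatment, with DMSO serving as negative control and baseline for bidirectional analysis.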

[3] = read-out: Urokinase-type plasminogen activator receptor (uPAR), PLAUR (gene 5329); assay: BSK_CASM3C_uPAR: BioMAP Diversity Plus: CASM3C Assay for Urokinase-type plasminogen activator receptor (uPAR) Biomarker Activity (AID 2283054); settings: primary human coronary artery smooth muscle cells; actives raise or lower the signal;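 further: cell-surface uPAR protein level quantified by ELISA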
[4] = read-out: Vascular cell adhesion molecule 1 (VCAM1), VCAM1 (gene 7412); assay: BSK_CASM3C_VCAM1: BioMAP Diversity Plus: CASM3C Assay for Vascular cell adhesion molecule 1 (VCAM1) Biomarker Activity (AID 2283055); settings: primary human coronary artery smooth muscle cells; actives raise or lower the signal;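 further: VCAM-1 protein level quantified by ELISA on the cells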
[5] = read-out: Collagen III, COL3A1 (gene 1281); assay: BSK_hDFCGF_CollagenIII: BioMAP Diversity Plus: hDFCGF Assay for Collagen III Biomarker Activity (AID 2283056); settings: primary human foreskin fibroblasts; actives raise or lower the signal
In short: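 ELISA readout of Collagen III in human dermal (foreskin) fibroblasts, taken 24 h post-treatment. Gain or loss relative to DMSO vehicle fitted in both directions.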

[6] = read-out: Epidermal growth factor receptor (EGFR), EGFR (gene 1956); assay: BSK_hDFCGF_EGFR: BioMAP Diversity Plus: hDFCGF Assay for Epidermal growth factor receptor (EGFR) Biomarker Activity (AID 2283057); settings: primary human foreskin fibroblasts; actives raise or lower the signal
In short: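 Measured by ELISA: EGFR levels on primary human foreskin fibroblasts 24 h after chemical treatment, analysed relative to DMSO with bidirectional fitting.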

[7] = read-out: Interleukin-8 (IL8), CXCL8 (gene 3576); assay: BSK_hDFCGF_IL8: BioMAP Diversity Plus: hDFCGF Assay for Interleukin-8 (IL8) Biomarker Activity (AID 2283058); settings: primary human foreskin fibroblasts; actives raise or lower the signal
In short: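 IL-8 levels read by ELISA at 24 hours after dosing human skin fibroblast cultures. Parallel SRB staining assessed overt cytotoxicity, and gain or loss of signal was fitted against DMSO control.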

[8] = BSK_hDFCGF_Proliferation: Cell Proliferation Assessment in the BioMAP Diversity Plus: hDFCGF Assay (AID 2283059); settings: primary human foreskin fibroblasts;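 further: curves fitted for both rise and fall of signal versus DMSO baseline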
In short: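 This proliferation readout used SRB total-protein staining of human foreskin fibroblasts […], normalized to DMSO with bidirectional curve fitting.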

[9] = read-out: Macrophage colony-stimulating factor (MCSF), CSF1 (gene 1435); assay: BSK_hDFCGF_MCSF: BioMAP Diversity Plus: hDFCGF Assay for Macrophage colony-stimulating factor (MCSF) Biomarker Activity (AID 2283060); settings: primary human foreskin fibroblasts; actives raise or lower the signal
In short: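 M-CSF levels read by ELISA at 24 h post-dosing in human skin fibroblasts. Parallel cultures stained with SRB assessed cytotoxicity at the same time point; response fitted in both directions against the DMSO baseline.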

[10] = read-out: TIMP metallopeptidase inhibitor 1 (TIMP1), TIMP1 (gene 7076); assay: BSK_hDFCGF_TIMP1: BioMAP Diversity Plus: hDFCGF Assay for TIMP metallopeptidase inhibitor 1 (TIMP1) Biomarker Activity (AID 2283062); settings: primary human foreskin fibroblasts; actives raise or lower the signal
In short: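 TIMP-1 measured by ELISA 24 h after chemical dosing of primary human skin fibroblasts, with gain or loss fitted relative to DMSO. Parallel SRB staining (560 nm) monitored overt cytotoxicity.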

[11] = read-out: Monokine induced gamma interferon (MIG), CXCL9 (gene 4283); assay: BSK_hDFCGF_MIG: BioMAP Diversity Plus: hDFCGF Assay for Monokine induced gamma interferon (MIG) Biomarker Activity (AID 2283063); settings: primary human foreskin fibroblasts; actives raise or lower the signal
In short: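 Human primary foreskin fibroblasts in the hDFCGF system, exposed to test chemical for 24 h; MIG measured by ELISA. Bidirectional curve fitting against DMSO negative control as activity baseline.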

[12] = read-out: Matrix Metallopeptidase 1 (MMP1), MMP1 (gene 4312); assay: BSK_hDFCGF_MMP1: BioMAP Diversity Plus: hDFCGF Assay for Matrix Metallopeptidase 1 (MMP1) Biomarker Activity (AID 2283064); settings: primary human foreskin fibroblasts; actives raise or lower the signal
In short: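 Primary human foreskin fibroblasts exposed to chemicals for 24 h; MMP1 measured by ELISA. Cytotoxicity tracked by SRB staining in parallel cultures; bidirectional fit relative to DMSO.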

[13] = read-out: Vascular cell adhesion molecule 1 (VCAM1), VCAM1 (gene 7412); assay: BSK_hDFCGF_VCAM1: BioMAP Diversity Plus: hDFCGF Assay for Vascular cell adhesion molecule 1 (VCAM1) Biomarker Activity (AID 2283065); settings: primary human foreskin fibroblasts; actives raise or lower the signal;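 on AC50: VCAM-1 protein level quantified by ELISA after 24 h chemical exposure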
In short: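 ELISA readout of VCAM-1 on human dermal fibroblast primary cultures, 24 h after chemical exposure. Gain or loss of signal fitted in both directions against DMSO baseline.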

[14] = read-out: Plasminogen activator inhibitor-1 (PAI1), SERPINE1 (gene 5054); assay: BSK_hDFCGF_PAI1: BioMAP Diversity Plus: hDFCGF Assay for Plasminogen activator inhibitor-1 (PAI1) Biomarker Activity (AID 2283066); settings: primary human foreskin fibroblasts; actives raise or lower the signal
In short: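 PAI-1 levels, determined by ELISA, served as the endpoint in human foreskin fibroblast cultures exposed to compound for 24 h, with DMSO as baseline.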

[15] = read-out: Intercellular Adhesion Molecule 1 (ICAM1), ICAM1 (gene 3383); assay: BSK_KF3CT_ICAM1: BioMAP Diversity Plus: KF3CT Assay for Intercellular Adhesion Molecule 1 (ICAM1) Biomarker Activity (AID 2283067); settings: primary human keratinocytes with fibroblasts; actives raise or lower the signal
In short: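 Cell-surface ICAM-1 was measured by ELISA 24 h after dosing primary human skin keratinocytes co-cultured with fibroblasts. Parallel SRB staining tracked overt cytotoxicity. Gain or loss of signal was fitted relative to DMSO.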

[16] = read-out: Interferon-gamma inducible Protein 10 (IP10), CXCL10 (gene 3627); assay: BSK_KF3CT_IP10: BioMAP Diversity Plus: KF3CT Assay for Interferon-gamma inducible Protein 10 (IP10) Biomarker Activity (AID 2283068); settings: primary human keratinocytes with fibroblasts; actives raise or lower the signal
In short: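 Signal is secreted/surface IP-10 by ELISA in a human primary skin co-culture of keratinocytes and foreskin fibroblasts, taken 24 h post-dosing; DMSO served as negative control.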

[17] = BSK_KF3CT_SRB: Viability Assessment in the BioMAP Diversity Plus: KF3CT Assay (AID 2283069); settings: primary human keratinocytes with fibroblasts;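 further: total protein by sulforhodamine B staining as a cytotoxicity measure; read 24 h after compound addition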
In short: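 Human keratinocyte and foreskin fibroblast co-culture exposed to chemical for 24 h. Total protein measured in parallel cultures by 0.1% sulforhodamine B staining after 10% TCA fixation, read at 560 nm; bidirectional fit relative to DMSO.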

[18] = BSK_hDFCGF_SRB: Viability Assessment in the BioMAP Diversity Plus: hDFCGF Assay (AID 2283061); settings: primary human foreskin fibroblasts;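 further: cells exposed to compound for 24 h before the read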
In short: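 Viability was read as total protein: after 10% TCA fixation, wells were stained with 0.1% sulforhodamine B and read at 560 nm. Primary human foreskin fibroblasts were dosed for 24 h, with bidirectional fitting versus DMSO.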

[19] = read-out: TIMP metallopeptidase inhibitor 2 (TIMP2), TIMP2 (gene 7077); assay: BSK_KF3CT_TIMP2: BioMAP Diversity Plus: KF3CT Assay for TIMP metallopeptidase inhibitor 2 (TIMP2) Biomarker Activity (AID 2283071); settings: primary human keratinocytes with fibroblasts; actives raise or lower the signal
In short: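 Keratinocyte–fibroblast co-culture, 24 h exposure; TIMP-2 ELISA, DMSO-normalised bidirectional fit. Parallel SRB (0.1%, TCA-fixed, 560 nm) total-protein staining gauges cytotoxicity.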

[20] = read-out: Interleukin-1 alpha (IL1a), IL1A (gene 3552); assay: BSK_KF3CT_IL1a: BioMAP Diversity Plus: KF3CT Assay for Interleukin-1 alpha (IL1a) Biomarker Activity (AID 2283070); settings: primary human keratinocytes with fibroblasts; actives raise or lower the signal
In short: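 Primary human keratinocyte plus foreskin fibroblast co-culture, dosed and measured at 24 h in 96-well plates. IL-1a level quantified by ELISA; bidirectional fit relative to DMSO.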

Measured: AC50

N#Cc1ccc(CC(=NNC(=O)Nc2ccc(OC(F)(F)F)cc2)c2cccc(C(F)(F)F)c2)cc1
not listed: [18] | [19] | [20]
inactive: all other assays above

CCCCC(CC)COC(=O)/C=C\C(=O)OCC(CC)CCCC (centres undefined)
active: [4] 20 µM | [8] 10.5 µM | [14] 7.23 µM
not listed: [11] | [16] | [19] | [20]
inactive: all other assays above

O=C(O)c1cn(-c2ccc(F)cc2)c2cc(N3CCNCC3)c(F)cc2c1=O
not listed: [11] | [16] | [19] | [20]
inactive: all other assays above

CCc1c(C)cc(N)c(CC)c1N
not listed: [16] | [18] | [19] | [20]
inactive: all other assays above

Cc1ccc(Nc2ccc(O)c3c2C(=O)c2ccccc2C3=O)cc1
active: [8] 2.4 µM | [14] 1.61 µM
not listed: [11] | [16] | [19] | [20]
inactive: all other assays above

c1ccc2c(c1)c1cccc3ccc4cccc2c4c31
not listed: [11] | [16] | [18] | [19] | [20]
inactive: all other assays above

CC[Si](OC(C)=O)(OC(C)=O)OC(C)=O
inactive: [1] | [2] | [3] | [4] | [5] | [6] | [7] | [8] | [9] | [18] | [10] | [12] | [13] | [14] | [15] | [17]
active: [5] 5.47 µM | [8] 16.1 µM

C#C[C@]1(O)CC[C@H]2[C@@H]3CCC4=Cc5oncc5C[C@]4(C)[C@H]3CC[C@@]21C
active: [4] 25 µM | [13] 20 µM
not listed: [18] | [19] | [20]
inactive: all other assays above

OC[C@H]1O[C@H](O[C@]2(CCl)O[C@H](CCl)[C@@H](O)[C@@H]2O)[C@H](O)[C@@H](O)[C@H]1Cl
not listed: [16] | [18] | [19] | [20]
inactive: all other assays above

BrC1CCC(Br)C(Br)CCC(Br)C(Br)CCC1Br (centres undefined)
active: [8] 1.33 µM | [9] 4.61 µM | [13] 4.68 µM | [14] 1.37 µM | [16] 4.53 µM
not listed: [11] | [18] | [19] | [20]
inactive: all other assays above

CC(C)Oc1ccccc1O
active: [8] 20 µM
not listed: [16] | [20]
inactive: all other assays above

CC(=O)/C=C/C1=C(C)CCCC1(C)C
active: [4] 0.016 µM
not listed: [11] | [18] | [19] | [20]
inactive: all other assays above

O=C(O)C[C@H](O)C[C@H](O)/C=C/c1c(C2CC2)nc2ccccc2c1-c1ccc(F)cc1
active: [1] 0.0041 µM | [4] 0.0041 µM | [8] 0.992 µM | [14] 2.96 µM
not listed: [11] | [16] | [18]
inactive: all other assays above
